Assay results from PubChem BioAssay (NCATS).
Records with an inconclusive call do not appear. The source made the active and inactive calls. Calls follow the shape of the dose curve; as a rule, active = well fitted curve in the direction sought with a large enough effect; inconclusive = small, poorly fitted or top-dose-only effect, or another doubt; inactive = no such curve, though single readings can be large; an effect the other way counts as inactive or inconclusive.

Tests used:
[1] = Quantitative High-Throughput drug screen in 47 multiple myeloma cell lines against the NCATS MIPE library collection: JIM3_ECACC cell viability assay (AID 1918963; also: nearly all actives have a fitted effect of over 35% in size; also: potency is read from the fitted curve at half-maximal effect)
In short: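 qHTS of the MIPE 4.0 collection: 500 myeloma cells/well, 48 h drug exposure at 37C in 5% CO2, then CellTiter-Glo for 5 min at room temperature before luminescence reading.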

[2] = Quantitative High-Throughput drug screen in 47 multiple myeloma cell lines against the NCATS MIPE library collection: Karpas25_ECACC cell viability assay (AID 1918968; also: nearly all actives have a fitted effect of over 35% in size; also: potency is read from the fitted curve at half-maximal effect)
In short: (§1)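 CellTiter-Glo ATP luminescence gave viability after 48 h compound treatment at 37C of 500 multiple myeloma cells per well. Normalisation used DMSO-only wells as 100% and media-only wells as 0% viability; primary qHTS of approved and investigational drugs.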

[3] = Quantitative High-Throughput drug screen in 47 multiple myeloma cell lines against the NCATS MIPE library collection: KMS27_JCRB cell viability assay (AID 1918970); also: nearly all actives have a fitted effect of over 30% in size; also: potency is read from the fitted curve at half-maximal effect
In short: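 Myeloma cells (500 per well) were exposed to MIPE 4.0 compounds for 48 h at 37 °C, 5% CO2; viability was read as ATP luminescence with CellTiter-Glo, normalized to DMSO-only (100%) and media-only (0%) wells.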

[4] = Quantitative High-Throughput drug screen in 47 multiple myeloma cell lines against the NCATS MIPE library collection: KMS12BM_JCRB cell viability assay (AID 1918971); also: nearly all actives have a fitted effect of over 35% in size; also: potency is read from the fitted curve at half-maximal effect
In short: (§2)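 Myeloma cell lines, 500 cells per well, exposed to MIPE 4.0 library compounds for 48 h at 37C, 5% CO2. Viability from ATP by CellTiter-Glo luminescence; normalised to DMSO (100%) and media-only (0%) wells.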

[5] = Quantitative High-Throughput drug screen in 47 multiple myeloma cell lines against the NCATS MIPE library collection: NCIH929_DSMZ cell viability assay (AID 1918978); also: nearly all actives have a fitted effect of over 35% in size; also: potency is read from the fitted curve at half-maximal effect
In short: (§3)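 qHTS format: cells plated (500/well), pin-dosed with MIPE 4.0 compounds, kept 48 h at 37 °C. Readout was CellTiter-Glo luminescence, median RLU.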

[6] = Quantitative High-Throughput drug screen in 47 multiple myeloma cell lines against the NCATS MIPE library collection: OCIMY1_PLB cell viability assay (AID 1918979); also: nearly all actives have a fitted effect of over 35% in size
In short: as §3

[7] = Quantitative High-Throughput drug screen in 47 multiple myeloma cell lines against the NCATS MIPE library collection: MM1S_ATCC cell viability assay (AID 1918980); also: nearly all actives have a fitted effect of over 45% in size; also: potency is read from the fitted curve at half-maximal effect
In short: as §3

[8] = Quantitative High-Throughput drug screen in 47 multiple myeloma cell lines against the NCATS MIPE library collection: MM1R_ATCC cell viability assay (AID 1918981); also: nearly all actives have a fitted effect of over 35% in size; also: potency is read from the fitted curve at half-maximal effect
In short: as §3

[9] = Quantitative High-Throughput drug screen in 47 multiple myeloma cell lines against the NCATS MIPE library collection: LP1_DSMZ cell viability assay (AID 1918982); also: nearly all actives have a fitted effect of over 35% in size
In short: as §3

[10] = Quantitative High-Throughput drug screen in 47 multiple myeloma cell lines against the NCATS MIPE library collection: JJN3_DSMZ cell viability assay (AID 1918966; also: nearly all actives have a fitted effect of over 50% in size; also: potency is read from the fitted curve at half-maximal effect)
In short: as §1

[11] = Quantitative High-Throughput drug screen in 47 multiple myeloma cell lines against the NCATS MIPE library collection: KMS20_JCRB cell viability assay (AID 1918973); also: nearly all actives have a fitted effect of over 45% in size; also: potency is read from the fitted curve at half-maximal effect
In short: as §1

[12] = Quantitative High-Throughput drug screen in 47 multiple myeloma cell lines against the NCATS MIPE library collection: MOLP8_DSMZ cell viability assay (AID 1918977); also: nearly all actives have a fitted effect of over 45% in size; also: potency is read from the fitted curve at half-maximal effect
In short: as §3

[13] = Quantitative High-Throughput drug screen in 47 multiple myeloma cell lines against the NCATS MIPE library collection: KMS12PE_JCRB cell viability assay (AID 1918972); also: nearly all actives have a fitted effect of over 30% in size; also: potency is read from the fitted curve at half-maximal effect
In short: (§4)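 Luminescent ATP measurement with CellTiter-Glo gives viability, scaled between DMSO-only wells (100%) and media-only wells (0%). Cells, 500 per well, faced library compounds for 48 hours at 37C.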

[14] = Quantitative High-Throughput drug screen in 47 multiple myeloma cell lines against the NCATS MIPE library collection: KMS26_JCRB cell viability assay (AID 1918975); also: nearly all actives have a fitted effect of over 45% in size; also: potency is read from the fitted curve at half-maximal effect
In short: as §2

[15] = Quantitative High-Throughput drug screen in 47 multiple myeloma cell lines against the NCATS MIPE library collection: H1112_PLB cell viability assay (AID 1918967; also: nearly all actives have a fitted effect of over 30% in size; also: potency is read from the fitted curve at half-maximal effect)
In short: as §1

[16] = Quantitative High-Throughput drug screen in 47 multiple myeloma cell lines against the NCATS MIPE library collection: JIM1_ECACC cell viability assay (AID 1918964)
In short: as §1

[17] = Quantitative High-Throughput drug screen in 47 multiple myeloma cell lines against the NCATS MIPE library collection: INA6_PLB cell viability assay (AID 1918965; also: potency is read from the fitted curve at half-maximal effect; nearly all actives have a fitted effect of over 55% in size)
In short: as §4

[18] = Quantitative High-Throughput drug screen in 47 multiple myeloma cell lines against the NCATS MIPE library collection: KMS21BM_JCRB cell viability assay (AID 1918974); conditions: ATP luminescence, 48 h; viability: at 45.8 µM (top of the series); also: potency is read from the fitted curve at half-maximal effect
In short: as §1

Measured: Potency

Cc1onc(-c2ccccc2Cl)c1C(=O)N[C@@H]1C(=O)N2[C@@H]1SC(C)(C)[C@@H]2C(=O)O
inactive: [1] | [2] | [3] | [4] | [5] | [6] | [8] | [9]
active: [7] 14.8 µM

CCOCC(O)COc1ccc(NC(=O)CC[S+](C)C)cc1 (configuration not stated)
inactive: [1] | [10] | [3] | [4] | [11] | [12] | [5] | [9]

S=P(N1CC1)(N1CC1)N1CC1
inactive: [1] | [13] | [14] | [6] | [9]
active: [10] 0.0118 µM | [3] 0.469 µM | [7] 18.7 µM | [8] 18.7 µM

C#CCN[C@@H]1CCc2ccccc21
inactive: [1] | [11] | [14] | [5] | [6] | [7] | [8] | [9]
active: [4] 11.8 µM

COc1ccc(C(=O)CC(=O)c2ccc(C(C)(C)C)cc2)cc1
inactive: [6]
active: [10] 0.935 µM | [15] 7.43 µM | [2] 2.35 µM | [3] 3.32 µM | [4] 2.35 µM | [13] 5.26 µM | [11] 2.96 µM | [14] 7.43 µM | [5] 1.32 µM | [7] 1.05 µM | [8] 2.35 µM

OCc1ccc(-c2nn(Cc3ccccc3)c3ccccc23)o1
active: [2] 9.35 µM | [4] 10.5 µM | [11] 1.87 µM | [5] 14.8 µM | [7] 4.18 µM
inactive: [1] | [3] | [6]

N=C(N)c1ccc(OCCCCCOc2ccc(C(=N)N)cc2)cc1
inactive: [16] | [3]
active: [17] 3.72 µM | [10] 16.6 µM | [4] 5.9 µM | [11] 10.5 µM | [12] 5.26 µM | [7] 16.6 µM

COc1c(N2CCNC(C)C2)c(F)cc2c(=O)c(C(=O)O)cn(C3CC3)c12 (configuration not stated)
inactive: [1] | [10] | [15] | [2] | [3] | [12] | [6] | [7] | [9]

CCN(CC)CC#CCOC(=O)C(O)(c1ccccc1)C1CCCCC1 (configuration not stated)
inactive: [1] | [4] | [12] | [5] | [6] | [8]
active: [18] 4.69 µM

COc1cc2ncnc(Nc3cccc(Cl)c3)c2cc1OC
inactive: [9]
active: [10] 33.2 µM | [3] 29.6 µM | [4] 26.4 µM | [13] 20.9 µM | [14] 23.5 µM | [12] 20.9 µM | [7] 0.0743 µM | [8] 20.9 µM

CC(=O)[C@H]1CC[C@H]2[C@@H]3CC=C4C[C@@H](O)CC[C@]4(C)[C@H]3CC[C@]12C
inactive: [1] | [2] | [13] | [5] | [6] | [7] | [9]

CN(Cc1cc(Br)cc(Br)c1N)C1CCCCC1
inactive: [1] | [3] | [13] | [12] | [5] | [7]

CC1=C(C(=O)O)N2C(=O)[C@@H](NC(=O)C(N)c3ccccc3)[C@H]2SC1 (some centres not stated)
inactive: [13] | [11] | [5] | [6] | [9]
active: [1] 0.0017 µM
